The sample as a whole holds a higher share of hits than the screen did.
CHX counter: affects cycloheximide protein synthesis inhibition readout, counter-screen; cell reporter, cycloheximide protein synthesis inhibition counterscreen; 12% of 300,000 active; AID 2314; max response, %; in the data active = max response mostly above about 13%, no sharp cut-off; inactive = mostly below about 14%; note: read at 38.3 µM for the half of the compounds with a filed dose; 0% is about no effect
RE007 growth inh: less growth of the S. pombe RE007 Vpr strain; S. pombe RE007 Vpr strain, BacTiter-Glo ATP luminescence, 24 h; Potency, µM (top dose mostly 92.2 µM), for inactives: top-dose activity change, negative = less growth, most hits filed as inhibitors; 0.21% of 360,000 active; AID 651644; active = well fitted falling curve with a large enough effect; inconclusive = small, poorly fitted or top-dose-only effect; inactive = no such curve, though single readings can be large or run the other way; note: potency is the fitted concentration of half-maximal effect; % is set by controls: 0 for no effect and ±100 for the full control effect; nearly all actives have a fitted effect of over 50% in size
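Fission yeast strain RE007, carrying one chromosomally integrated HIV-1 vpr copy, was seeded at OD 0.01 in PMG+AL medium with 23 nL pinned compound. After 24 h at 30 °C and 99% humidity, viability was read by BacTiter-Glo luminescence.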
FBPA Giardia inh: blocks Giardia fructose-bisphosphate aldolase activity; A8B2U2; purified Giardia FBPA; Potency, µM (top dose mostly 59.6 µM), without a hit: top-dose activity, negative = inhibition, usual class: inhibitors; 0.71% of 290,000 active; note: potency is the fitted concentration of half-maximal effect; % is set by controls: 0 for no effect and ±100 for the full control effect; nearly all actives have a fitted effect of over 55% in size
Target sequence (A8B2U2 whole entry, looked up): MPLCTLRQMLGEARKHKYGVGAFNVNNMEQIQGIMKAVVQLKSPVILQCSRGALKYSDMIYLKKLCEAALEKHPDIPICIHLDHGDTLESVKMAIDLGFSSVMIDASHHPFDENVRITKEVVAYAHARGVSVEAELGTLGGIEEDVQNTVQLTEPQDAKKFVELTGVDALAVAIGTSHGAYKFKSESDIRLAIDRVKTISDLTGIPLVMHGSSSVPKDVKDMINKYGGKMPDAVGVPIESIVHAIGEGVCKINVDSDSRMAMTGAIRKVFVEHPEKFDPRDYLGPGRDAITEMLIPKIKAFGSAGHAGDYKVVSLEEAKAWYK
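Giardia FBPA (40 nM reagent) was preincubated 10 min at RT with compound (up to 57.5 uM final), then substrate plus GAPDH/TPI/NAD/arsenate coupling system with diaphorase/resazurin was added; resorufin fluorescence (525/598 nm) was read after 20 min.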
Shiga toxin inh: Shiga toxin inhibition. Vero cells, Shiga toxin protein synthesis inhibition reporter. 9.2% of 290,000 active. inhibition, % at 38.7 µM; in the data active = inhibition mostly above about 28%, no sharp cut-off; inactive = mostly below about 43%; note: 0% is about no effect
TbPYK inhibitor: T. brucei pyruvate kinase inhibition | TbPYK enzyme, Kinase-Glo Plus ATP luminescence, 45 min | Potency, µM (highest dose often 76.8 µM), inactives show top-dose activity, negative = inhibition, hits mostly inhibitors | 0.12% of 410,000 active | AID 624173; note: potency is the fitted concentration of half-maximal effect; % is set by controls: 0 for no effect and ±100 for the full control effect; nearly all actives have a fitted effect of over 50% in size
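TbPYK + substrate in 50 mM TEA pH 7.2, 100 mM KCl, 10 mM MgCl2, 0.05% BSA, 0.01% Tween-20; cpd pinned; ADP 130 uM final; 45 min RT; Kinase-Glo Plus 10 min; luminescence endpoint.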
LmPK inhibitor: blocks Leishmania mexicana pyruvate kinase activity. Q27686. purified LmPK, Kinase-Glo ATP luminescence, 1 h. Potency, µM (series often up to 57.5 µM), without a hit: top-dose activity change, negative = inhibition, actives largely listed as inhibitors. 0.37% of 290,000 active. AID 1721; note: potency is the fitted concentration of half-maximal effect; % is set by controls: 0 for no effect and ±100 for the full control effect
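Purified LmPK (0.1 nM) converted ADP (0.1 mM) to ATP with PEP (0.5 mM) in imidazole buffer pH 7.2 with KCl and MgCl2, 1 h at room temperature. ATP was read by Kinase-Glo luminescence; data normalized to uninhibited and no-enzyme controls.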
The depositor's hits bear a star; i = inactive; ? = inconclusive; / = no result given; [ ] = remark or other dose. Unless noted, calls come from the whole dose curve; as a rule, active = well fitted curve in the direction sought with a large enough effect; inconclusive = small, poorly fitted or top-dose-only effect, or another doubt; inactive = no such curve, though single readings can be large; an effect the other way counts as inactive or inconclusive.

SMILES | CHX counter | RE007 growth inh | FBPA Giardia inh | Shiga toxin inh | TbPYK inhibitor | LmPK inhibitor
Cc1cc(C)c(C)c(OCc2nc(-c3cccnc3)no2)c1 | -2 | -24%[3.69 µM] | 4% | 2 | / | -6%
Cn1cnc2c(=O)oc3ccc(S(=O)(=O)Nc4ccc(F)cc4)cc3c21 | / | / | / | / | 0% | /
COc1cccc(N2C(=O)N(Cc3ccc(C#N)cc3)c3ccccc3S2(=O)=O)c1 | / | / | / | / | 1% | /
CN1C(=O)c2ccc(NC(=O)CSc3ccccc3)cc2C1=O | 28* | -17% | 1% | 32 | 0% | 5%
Cc1ccc(CNC(=O)Cn2c(=O)n(-c3ccc(C)c(F)c3)c(=O)c3sc4ccccc4c32)cc1 | / | / | / | / | 2% | /
Cn1c(O)c(N=Nc2ccccc2[N+](=O)[O-])c2ccccc21 | 31* | -1% | 24% | 75* | 2% | 3%
COc1ccc(CCN2C(=O)CSC2c2ccc(F)cc2)cc1 (configuration not stated) | 1 | -6% | 2% | -5 | -12% | 1%
CCCOc1ccc(NC(=O)CC2C(=O)N(c3cccc(OC)c3)C(=O)N2CCc2ccncc2)cc1 (configuration not stated) | / | / | / | / | 3% | /
CC(C)[C@H](NC(=O)[C@H](CCC(N)=O)NC(=O)CNC(=O)[C@@H]1CCCN1C(=O)[C@H](Cc1ccc(O)cc1)NC(=O)CN)C(=O)O | -3 | / | -2% | 7 | / | /
O=C(Nc1cc(Sc2ccccn2)cc([N+](=O)[O-])c1)c1cccc(Cl)c1 | 9 | 20% | -20% | 8 | -3% | 1%
COc1ccc(NC(=O)C/C(C)=N/NC(=O)C(=O)NC2CCCCC2)c(OC)c1 | -4 | -5% | -14% | 13 | 2% | 0%
Cc1cc(N2CCOCC2)ccc1/C=C1\C(=O)NC(=O)N(c2ccccc2)C1=O | 15 | -10% | -13% | -19 | ? | -5%
CCC(C(=O)NC(=O)NC(C)=O)c1ccccc1 (configuration not stated) | / | / | / | / | -9% | /
Cc1ccc([C@H]2C[C@H](n3cc(C4CC4)nn3)[C@@H](O)CN2C(=O)C2CCCCC2)cc1 | / | -4% | / | / | -8% | /
O=C(CSc1ccccc1)NC1=NCCS1 | 22* | -2% | 0% | 45 | -1% | 1%
S=c1nc(Cc2ccc(Cl)cc2)[nH]c2ccccc12 | 13* | -16% | 3% | -8 | -1% | -7%
Cc1ccc(CNc2ccc([N+](=O)[O-])cc2C(N)=O)cc1 | / | 5% | / | / | 5% | /
Cc1nn(CCOc2ccccc2)c(=O)n1-c1ccccc1 | 29* | 19% | 3% | 38* | 0% | -1%
COc1ccc(N/C(C)=C/C(=S)Nc2ccccc2)cc1 | 32* | ? | ? | 43* | 1% | 0%
O=C(/C=C/c1ccc(Br)cc1)NC(=S)N1CCOCC1 | 54* | -18% | -20% | 67* | -29% | ?
CCOc1ccc(-c2nc(-c3cccnc3)no2)cc1 | 31* | -17% | -1% | 23* | -14% | ?
O=C(N/N=C/C1C(c2ccccc2)C1(Cl)Cl)c1cccc(Cl)c1 (configuration not stated) | 40* | -2% | -8% | 49* | 2% | 5%
Cc1cc(O)c(CN2CCN(c3ccc(F)cc3)CC2)c2oc(=O)cc(C)c12 | / | / | / | / | 3% | /
Cc1oc(-c2ccc(Cl)cc2)cc1C(=O)O | 43* | -4% | 9% | 46 | -5% | -6%
c1ccc(-c2ccc3ncccc3n2)cc1 | / | -5% | / | / | -21% | /
SMILES | CHX counter | RE007 growth inh | FBPA Giardia inh | Shiga toxin inh | TbPYK inhibitor | LmPK inhibitor
COC(=O)C(Cc1ccc(OC(=O)c2ccc(C)cc2)cc1)N1Cc2ccccc2C1=O (configuration not stated) | 57* | 12% | -2% | 89* | -2% | 0%
COc1ccc(-c2cc(-c3ccc4c(c3)NC(=O)CO4)nc3c2COc2ccc(C)cc2-3)cc1 | / | / | / | / | 0% | /
COc1ccc2nc(/N=C/c3c(C)[nH]n(-c4ccc(C)cc4)c3=O)sc2c1 | 17* | ? | 12% | 14 | -23% | 13µM*
O=C(Nc1ccc(N2CCOCC2)cc1)C1CCCCC1 | 22 | 4% | 5% | 85* | -2% | -10%
CCOC1=C2CN(S(=O)(=O)c3ccc(C)cc3)[C@@H](c3ccc(CC)cc3)C[C@H]2[C@H]2C(=O)N(c3ccccc3)C(=O)[C@H]2C1 | / | -9% | / | / | 5% | /
Cc1cccc(/C=N/NC(=O)c2cc(Br)ccc2O)n1 | 32* | -7% | ? | 48* | 5% | 3%
COc1ccc(CNC(=S)NCc2ccc(OC)cc2)cc1 | 1 | -6% | -7% | -3 | -5% | 1%
Cc1ccc2oc(=O)c(-c3nc(-c4cccs4)no3)cc2c1 | / | / | / | / | -5% | /
Cn1c(SCC(=O)c2ccc3c(c2)Cc2ccccc2-3)nnc1-c1cccc(N)c1 | 20* | -19% | 33% | 14 | -18% | -3%
O=C(c1cccc(C(F)(F)F)c1)C1CCCN(C(=O)C2CCOCC2)C1 (configuration not stated) | 14* | 3% | / | 4 | 5% | 0%
O=C(CSc1ccccn1)Nc1ccc(Br)cn1 | 21* | -22% | 2% | 67 | 1% | -2%
CC(=O)N[C@@H]1C(O[C@H]2O[C@H](C(=O)O)C(O)[C@H](O)[C@H]2O)[C@H](O)[C@@H](CO)O[C@H]1O[C@@H]1C(C(=O)O)O[C@@H](O[C@H]2[C@H](O)[C@@H](CO)OC(O)[C@@H]2NC(C)=O)[C@H](O)[C@H]1O (some centres not stated) | / | / | / | / | 2% | /
CC(=O)c1ccc(N=c2scc(C)n2C(C)C)cc1 | 40* | 7% | -1% | 57 | -2% | 8%
Nc1c(-c2ccccc2)cnc2ncnn12 | -3 | -11% | 1% | -11 | 0% | -2%
O=C(CCNc1cccc(F)c1)c1cc2ccccc2o1 | 44* | 4% | -9% | 36 | -1% | -12%
Cc1cc(C)nc(NN=C(c2ccccc2)c2ccccc2)n1 | -4 | -16% | -10% | -3 | 1% | -1%
Cc1c(C(=O)NC2CCOC2)oc2c(F)cccc12 (configuration not stated) | 71* | 5% | -4% | 114* | 8% | -6%
CN1CCN(C(=S)NC(=O)/C=C/c2ccccc2)CC1 | 19 | 0% | -9% | 33 | 5% | -3%
Cc1ccc2nc(N3C(=O)CNC3=S)sc2c1 | 47* | ? | ? | 56* | -26% | ?
N=C(CC1CC(=O)NC(=O)C1)C1=C(O)CCCC1=O | -1 | 5% | -1% | -13 | 0% | 1%
C=Cc1ccc(C(=O)N2CCCC(Nc3ccc4c(c3)OCCO4)C2)cc1 (configuration not stated) | 12* | -9% | -24% | 15 | ? | 0%
COC(=O)[C@H](COC(C)(C)C)NC(=O)O[C@@H]1C(=O)c2ccc(OC)cc2O[C@H]1c1ccc2c(c1)OCO2 | / | / | 0% | / | / | /
